Results from PubChem BioAssay (EPA / NIEHS).
Several values for one entry are separate records, joined by “and”; a condition that tells them apart may be missing. Equal values may be shown once. A structure can be active in one record and inactive in another. Activity calls are given as the source filed them. How the source made its calls: active means hit-call score of the fitted dose curve at least 0.9, where 1 is the maximum; inactive means score below 0.9.

molecular target: Transcription factor Sp1 (Homo sapiens) (UniProt P08047); assay: ATG_Sp1_CIS: Attagene CIS-FACTORIAL HepG2 Assay for human Specificity Protein 1 (Sp1) (AID 2282961); conditions: HepG2 Sp1 cis-reporter transcription, actives raise or lower the signal
Sequence (P08047 whole entry, looked up): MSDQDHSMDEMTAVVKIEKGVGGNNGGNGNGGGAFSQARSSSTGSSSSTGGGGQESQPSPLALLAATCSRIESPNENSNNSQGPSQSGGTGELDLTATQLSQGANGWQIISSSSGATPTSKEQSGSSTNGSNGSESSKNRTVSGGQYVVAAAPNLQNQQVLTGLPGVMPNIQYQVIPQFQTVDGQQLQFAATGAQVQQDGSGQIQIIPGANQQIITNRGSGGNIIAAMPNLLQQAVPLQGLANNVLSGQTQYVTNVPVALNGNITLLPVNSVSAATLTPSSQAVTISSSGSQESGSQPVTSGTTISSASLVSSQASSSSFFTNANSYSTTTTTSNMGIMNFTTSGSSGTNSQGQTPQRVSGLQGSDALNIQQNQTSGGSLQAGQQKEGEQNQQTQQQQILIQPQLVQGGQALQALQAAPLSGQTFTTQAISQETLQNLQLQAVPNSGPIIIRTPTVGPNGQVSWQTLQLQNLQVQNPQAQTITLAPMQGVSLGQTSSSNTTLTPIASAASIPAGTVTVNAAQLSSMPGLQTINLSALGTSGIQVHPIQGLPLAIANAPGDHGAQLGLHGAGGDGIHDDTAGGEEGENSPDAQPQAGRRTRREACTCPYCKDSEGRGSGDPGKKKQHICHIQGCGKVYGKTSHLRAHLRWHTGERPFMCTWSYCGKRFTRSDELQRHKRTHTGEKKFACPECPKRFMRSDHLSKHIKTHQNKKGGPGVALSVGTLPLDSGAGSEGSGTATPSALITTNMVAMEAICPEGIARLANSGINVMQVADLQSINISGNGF
Experimental: ATG_CIS is a cell-based, multiplexed-readout assay that uses HepG2, a human liver cell line, with measurements taken at 24 hours after chemical dosing in a 24-well plate.ATG_Sp1_CIS is one of 52 assay component(s) measured or calculated from the ATG_CIS assay. It is designed to make measurements of mRNA induction, a form of inducible reporter, as detected with fluorescence intensity signals by Reverse transcription polymerase chain reaction (RT-PCR) and Capillary electrophoresis technology.Data from the assay component ATG_Sp1_CIS was analyzed into 1 assay endpoint. This assay endpoint, ATG_Sp1_CIS, was analyzed with bidirectional fitting relative to DMSO as the negative control and baseline of activity. Using a type of inducible reporter, measures of mRNA for gain or loss-of-signal activity can be used to understand the reporter gene at the transcription factor-level as they relate to the gene SP1. Furthermore, this assay endpoint can be referred to as a primary readout, because this assay has produced multiple assay endpoints where this one serves a reporter gene function. To generalize the intended target to other relatable targets, this assay endpoint is annotated to the dna binding intended target family, where the subfamily is zinc finger.
Human liver HepG2 cells are transiently transfected with multiple reporter transcription units (MRTUs) in 6-well plates using FuGene 6 reagent (Roche; 3 ml FuGene/1 mg DNA). The MRTU constructs are regulated by a cis-regulating element (promoter). […] A major difference between the CIS and TRANS system is that in CIS activities of endogenous TFs are measured, whereas the TRANS assay evaluates changes in activities of exogenous, chimeric NR-Gal4 proteins. […] At the end of 24 hour incubation, total RNA was isolated using TriZol reagent (Invitrogen). The isolated RNA is then reverse-transcribed using oligo(dT) primer and Mo-MLV reverse transcriptase (Invitrogen) with DNAse I (Ambion) treatment for 30 min. The one-tenth of the produced cDNA was amplified by PCR using Taq DNA polymerase (Invitrogen) and two reporter sequence-specific primers. The PCR products were fluorescently labeled by primer extension with 6-arboxyfluorescein (6-FAM) 5'-labeled reporter sequence-specific primer (2 min at 95 C, 20 s at 68 C and 10 min at 72 C) and these products were digested with 5U of HpaI (New England Biolabs) for 2h at 37 C. The fragments were purified using Qiaquick PCR columns (Qiagen), analyzed on an ABI 3130xL genetic analyzer (Applied Biosystems) with peak positions identified by using a set of X-rhodamine (ROX)-labeled MapMarker1000 molecular weight standards (BioVentures). The raw capillary electrophoresis data was processed using Attagraph software (Attagene).

outcome, inactive:
CC[C@H](NC(=O)c1cc(F)ccc1NS(=O)(=O)c1cccc2cccnc12)c1ccccc1
CCCCCCCC[Si](OCC)(OCC)OCC
CCCCCCCCCCCO
CC(O)CC(C)(C)O (stereo not given)
Oc1ccccc1
O=C(O)Cc1cc(I)c(Oc2ccc(O)c(I)c2)c(I)c1
OCCO
Cc1ccc2oc(CN(Cc3ccccc3)C(=O)Nc3c(F)cc(F)cc3F)c(-c3ccc(Cl)cc3)c2c1
CCN(Cc1cccnc1)C(=O)c1cccc(Cl)c1[C@]1(C)C(=O)N(Cc2ccc(OC)cc2OC)c2ccc(Cl)cc21
O=C(O)c1ccccc1C(=O)OCc1ccccc1
CN1C(=O)N(c2ccccc2Br)Cc2cnc(Nc3ccc4c(c3)OCC(CO)O4)nc21 (stereo not given)
CC(C)(C)c1csc(-c2cc3cc(OCc4ccccc4CC(=O)O)ccc3o2)n1
Cc1cc(F)ccc1-c1cc(N2CC[C@@H](O)[C@H]2CO)ncc1N(C)C(=O)C(C)(C)c1cc(C(F)(F)F)cc(C(F)(F)F)c1
Clc1ccccc1C(c1ccccc1)(c1ccccc1)n1ccnc1
CCCOC(=O)c1cc(O)c(O)c(O)c1
O=C1c2ccccc2C(=O)N1CCc1noc(-c2ccc(CN3CCCCCC3)s2)n1
O=c1c(-c2ccc(O)cc2)coc2cc(O)cc(O)c12
CCCCCCCCCC(=O)O
CCCCCCCCOC(=O)c1cc(O)c(O)c(O)c1
CCCCCc1ccc(N)cc1
O=C1CCC(C2CCCCC2)CC1
Clc1cc(Cl)c2c(c1)N=C1CCCCCN1C2
CO[C@H]1/C=C/O[C@@]2(C)Oc3c(C)c(O)c4c(O)c(c(/C=N/N5CCN(C)CC5)c(O)c4c3C2=O)NC(=O)/C(C)=C\C=C\[C@H](C)[C@H](O)[C@@H](C)[C@@H](O)[C@@H](C)[C@H](OC(C)=O)[C@@H]1C
C[C@]12CC[C@@H]3c4ccc(O)cc4CC[C@H]3[C@@H]1CC[C@H]2O
Cc1ccc(C(C)C)cc1
CN(C)C(=O)C1(N2CCCCC2)CCN(CC[C@@]2(c3ccc(Cl)c(Cl)c3)CN(C(=O)c3ccccc3)CCO2)CC1
O=CCCCC=O
O=C(Nc1ccc(Cl)cc1)Nc1ccc(Cl)c(Cl)c1
NCc1cccc(C2CCN(C(=O)c3ccc(C#Cc4ccccc4F)o3)CC2)c1
CC(C)(O)c1ccc(CNC(=O)c2cccnc2Oc2ccc3nonc3c2)cc1
CN(C[C@@H](CC[N+]12CCC(C3CCCCC3)(CC1)CC2)c1ccc(Cl)c(Cl)c1)C(=O)c1cc(C(F)(F)F)cc(C(F)(F)F)c1
Cc1cn([C@H]2C[C@H](N=[N+]=[N-])[C@@H](CO)O2)c(=O)[nH]c1=O

AC50, active:
CCCCCCCC[Si](OCC)(OCC)OCC 159 µM
COc1cc(C(=O)NC2CCN(C)CC2)ccc1Nc1ncc2c(n1)N(C1CCCC1)CC(F)(F)C(=O)N2C 0.525 µM
O=c1c(-c2ccc(O)cc2)coc2cc(O)cc(O)c12 58.4 µM and 80.7 µM
O=C1CCC(C2CCCCC2)CC1 171 µM
CC(C)(c1cc(Br)c(O)c(Br)c1)c1cc(Br)c(O)c(Br)c1 39.3 µM and 31.9 µM
CC(=O)N1CCN(c2ccc(OC[C@H]3CO[C@](Cn4ccnc4)(c4ccc(Cl)cc4Cl)O3)cc2)CC1 49.9 µM
Cc1occc1C(=O)Nc1ccc(C(=O)N2CCC(F)(F)/C(=C\C(=O)N3CCC(N4CCCCC4)CC3)c3ccccc32)cc1 56 µM
NC(=O)c1nc(-c2cccc(-c3cc(F)ccc3OCC(F)(F)C(F)(F)F)c2)n[nH]1 16.9 µM
